Experimental findings from PubChem BioAssay are described below.

Molecules are shown by their SMILES. Values without a mark were called inactive.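 How the source made its calls, unless noted: active means viability at or below 10% of carrier control in both of two separate runs; inconclusive means viability at or below 10% in only one of the two runs; inactive means the rest.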

Sequence of Receptor tyrosine-protein kinase erbB-2 (Homo sapiens) (P04626 whole entry, looked up): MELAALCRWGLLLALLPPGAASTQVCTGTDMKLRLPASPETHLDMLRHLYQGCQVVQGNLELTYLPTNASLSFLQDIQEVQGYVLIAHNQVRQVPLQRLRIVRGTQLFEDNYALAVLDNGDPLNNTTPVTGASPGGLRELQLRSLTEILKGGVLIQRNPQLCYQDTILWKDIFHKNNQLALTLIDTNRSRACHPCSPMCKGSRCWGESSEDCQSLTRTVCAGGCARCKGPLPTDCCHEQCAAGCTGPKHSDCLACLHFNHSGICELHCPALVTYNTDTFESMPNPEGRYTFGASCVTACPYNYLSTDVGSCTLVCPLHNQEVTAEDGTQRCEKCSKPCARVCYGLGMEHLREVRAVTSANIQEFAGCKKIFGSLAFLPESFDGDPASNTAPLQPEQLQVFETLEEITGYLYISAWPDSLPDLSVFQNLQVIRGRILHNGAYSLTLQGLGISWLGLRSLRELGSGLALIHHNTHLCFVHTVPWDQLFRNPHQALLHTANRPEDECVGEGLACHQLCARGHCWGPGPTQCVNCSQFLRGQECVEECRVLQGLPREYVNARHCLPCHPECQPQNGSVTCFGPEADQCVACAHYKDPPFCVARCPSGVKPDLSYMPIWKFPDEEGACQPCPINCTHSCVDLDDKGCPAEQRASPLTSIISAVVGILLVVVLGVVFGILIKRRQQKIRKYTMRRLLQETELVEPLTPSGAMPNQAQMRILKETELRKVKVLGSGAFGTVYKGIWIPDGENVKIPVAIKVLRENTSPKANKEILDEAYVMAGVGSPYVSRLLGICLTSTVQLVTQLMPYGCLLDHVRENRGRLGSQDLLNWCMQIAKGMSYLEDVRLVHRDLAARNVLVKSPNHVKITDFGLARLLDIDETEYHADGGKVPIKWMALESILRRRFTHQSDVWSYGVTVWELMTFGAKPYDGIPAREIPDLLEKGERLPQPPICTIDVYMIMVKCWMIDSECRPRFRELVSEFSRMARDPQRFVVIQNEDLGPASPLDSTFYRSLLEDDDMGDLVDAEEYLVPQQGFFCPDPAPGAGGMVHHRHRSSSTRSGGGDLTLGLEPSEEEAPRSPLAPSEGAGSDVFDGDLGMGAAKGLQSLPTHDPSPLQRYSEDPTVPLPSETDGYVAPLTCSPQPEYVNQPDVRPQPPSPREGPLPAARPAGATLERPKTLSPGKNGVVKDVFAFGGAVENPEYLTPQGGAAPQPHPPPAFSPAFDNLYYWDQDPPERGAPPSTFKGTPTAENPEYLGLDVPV

The first assay has as its target Receptor tyrosine-protein kinase erbB-2 (Homo sapiens) (UniProt P04626). The assay can be described thus: reducers of endogenous Her2 protein level, primary screen, SKBR3 breast tumor cells, AlphaScreen, ATP viability (AID 461;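 active means Her2 level under about 52% in both replicate screens, with viability over 70% of control, limit read from the data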;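 further: lower value means less Her2 protein in the cells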). The note with it: 18-24 h, at 10 µM, hits give low values. On the technique in general: Alpha assays give light when donor and acceptor beads are brought close together.
Consider `O=C(CSc1nnc(-c2cccnc2)o1)Nc1ccccn1`, for which the Her2 level is 102%.
`CCC1Oc2ccccc2N(CC(=O)Nc2ccc(OC)cc2OC)C1=O` (stereo not given): the Her2 level is 95.5%.
As to `Cc1cccn2c(=O)c3cc(C(=O)N4CCCc5ccccc54)n(C)c3nc12`, the Her2 level is 80%.
On the same count and under the same terms, the value for `CCN(CC)CCCn1c(=S)[nH]c2cc(Cl)ccc2c1=O` was 96%; that for `CCCCC(=O)NCCNc1nc2c(c(=O)n(C)c(=O)n2C)n1Cc1ccccc1` was 83%.
Regarding `O=C(C1CCCCC1)N1CCC(c2nc3c(nnn3Cc3c(F)cccc3Cl)c(=O)[nH]2)CC1`, the Her2 level is 96.5%.
Turning to `CCOc1ccc(OCC)c(NC(=O)CN2CCN(C(=O)c3ccco3)CC2)c1`, the Her2 level was 103%.
`CN(C)CCCNC(=O)c1ccc(CN(c2ccccc2)S(C)(=O)=O)cc1`: the Her2 level is 96%.
On the same count and under the same terms, the same measure for `Cc1oc(-c2ccc(Cl)cc2)nc1CS(=O)CC(=O)NCCCN(C)C1CCCCC1` (stereo not given): 101%; for `N#CC1=C(N)OC(c2ccccc2)=C(C#N)C1c1ccc2c(c1)OCO2` (stereo not given): 108%; for `O=C1C(C=NCCCn2ccnc2)=C(O)c2ccccc21`: 82.5%.
`Cc1c(Cl)cccc1N1C(=O)c2ccccc2C1=O`: the Her2 level was 85.5%.
Still for that read-out and setting: the same measure for `CN1C(=O)NC(NC(=O)C2CCCCC2)(C(F)(F)F)C1=O` (stereo not given): 85%; for `CCOC(=O)C1=C(C)Nc2ncnn2C1c1ccccc1F` (stereo not given): 110%.
With `CCC(Oc1ccc2ccccc2c1)C(=O)O` (stereo not given), the Her2 level was 98.5%.
The same measure, in the same setting: the value for `C=Cn1c(C(=O)O)cc(CC)c1-c1ccccc1` was 101%.
Still for that read-out and setting: the value for `CC(=O)N1CCc2cc(S(=O)(=O)NC(C(=O)NCc3ccccc3)C(C)C)ccc21` (stereo not given) was 95.5%.
On to `COc1ccccc1CN1CCCC(C(=O)N(C)Cc2ccccc2)C1` (stereo not given), for which the Her2 level was 116%.
For the compound `CCOC(=O)c1c(N)sn(-c2ccccc2)c1=S`, the Her2 level is 108%.
For the compound `Cc1cc(C)c2c(n1)nn1c(N3CCOCC3)cc(C)nc21`, the Her2 level was 87.5%.
On to `CC(C)c1cc(C(=O)NCc2ccco2)no1`, for which the Her2 level is 99.5%.
Same read-out and setting: the same measure for `NC(=O)COC(=O)CNC(=O)c1ccc(Cl)cc1`: 98%; for `Cc1cccc(-c2c3c(=O)n(C)c(=O)n(C)c3cn2-c2ccc(O)cc2)c1`: 80%.
For the compound `Cn1c(SC/C=C/c2ccccc2)nnc1-c1cnccn1`, the Her2 level is 102%.
For `COc1ccc2nc(N3CCC(C)CC3)c(C#N)cc2c1`, the Her2 level is 101%.
Take `CC1(C)CC(=O)C(C#N)=C(NCCCO)C1`: the Her2 level is 98.5%.
With `CCCc1[nH]nc2c1C(c1cccc(OC(=O)c3ccco3)c1)C(C#N)=C(N)O2` (stereo not given), the Her2 level was 72%.
Same read-out and setting: the value for `CC(=O)N(c1ccc(N(C(C)=O)S(=O)(=O)c2cccs2)cc1)S(=O)(=O)c1cccs1` was 104%; that for `O=C(NCCC1=CCCCC1)N[C@@H](Cc1ccccc1)C(=O)O` was 114%; that for `COc1ccccc1C(=O)n1nc(-c2ccccc2)nc1N` was 90%.
Still for that read-out and setting: the same measure for `O=C(O)COc1ccc2occ(C(=O)c3ccccc3)c2c1`: 95.5%; for `O=C(NCC1CCCO1)C1CCCN(S(=O)(=O)c2cccc3nsnc23)C1` (stereo not given): 118%; for `CN1CCN(C(c2cccc(C(F)(F)F)c2)c2nnnn2C(C)(C)C)CC1` (stereo not given): 86.5%.
With `Nc1nnnn1/N=C/c1ccccc1OCc1ccccc1`, the Her2 level is 96.5%.
On the same count and under the same terms, the same measure for `Cc1ccc(C(=O)C2COC(=O)C2)cc1` (stereo not given): 80.5%; for `O=C(CSc1nnc(-c2c[nH]c3ccccc23)o1)N(Cc1ccccc1)c1ccc(F)cc1`: 102%; for `CC(C)OC(=O)CSc1nnc(-c2ccc(C(C)(C)C)cc2)n1N`: 108%.
On to `COc1cc(Br)cc(/C=N/c2ncn[nH]2)c1O`, for which the Her2 level is 89%.
Still for that read-out and setting: the value for `CSc1ccccc1N=CC1=C(O)CC(C)(C)CC1=O` was 96%; that for `CC1(C)CC(CCNC(=O)c2ccco2)CC(C)(C)N1` was 92%.

Tested on in another assay: not listed separately
The assay can be described thus: SK-BR-3 cell growth inhibitors, pilot screen, 24 h, human (AID 572).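 Further: compound exposure lasted between 18 and 24 h rather than exactly 24 h; 100% = carrier-treated control wells.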 As to conditions: SK-BR-3 viability, CellTiter-Glo luminescence, at 10 µM, hits give low values. (Cellular ATP, detected with luciferase, serves as a proxy for viable cell number.)
In the case of `O=C(CSc1nnc(-c2cccnc2)o1)Nc1ccccn1`, the viability (commonly a read-out of living cells in per cent, often relative to untreated cells) is 92.5%.
Turning to `CCC1Oc2ccccc2N(CC(=O)Nc2ccc(OC)cc2OC)C1=O` (stereo not given), the viability was 90.5%.
Still for that read-out and setting: the same measure for `Cc1cccn2c(=O)c3cc(C(=O)N4CCCc5ccccc54)n(C)c3nc12`: 86.5%; for `CCN(CC)CCCn1c(=S)[nH]c2cc(Cl)ccc2c1=O`: 101%.
Same read-out and setting: the value for `CCCCC(=O)NCCNc1nc2c(c(=O)n(C)c(=O)n2C)n1Cc1ccccc1` was 116%; that for `O=C(C1CCCCC1)N1CCC(c2nc3c(nnn3Cc3c(F)cccc3Cl)c(=O)[nH]2)CC1` was 87.5%; that for `CCOc1ccc(OCC)c(NC(=O)CN2CCN(C(=O)c3ccco3)CC2)c1` was 75%.
On to `CN(C)CCCNC(=O)c1ccc(CN(c2ccccc2)S(C)(=O)=O)cc1`, for which the viability is 97.5%.
For `Cc1oc(-c2ccc(Cl)cc2)nc1CS(=O)CC(=O)NCCCN(C)C1CCCCC1` (stereo not given), the viability was 91.5%.
`N#CC1=C(N)OC(c2ccccc2)=C(C#N)C1c1ccc2c(c1)OCO2` (stereo not given): the viability is 95%.
Same read-out and setting: the same measure for `O=C1C(C=NCCCn2ccnc2)=C(O)c2ccccc21`: 83%.
For the compound `Cc1c(Cl)cccc1N1C(=O)c2ccccc2C1=O`, the viability is 89.5%.
`CN1C(=O)NC(NC(=O)C2CCCCC2)(C(F)(F)F)C1=O` (stereo not given): the viability is 93%.
On the same count and under the same terms, the value for `CCOC(=O)C1=C(C)Nc2ncnn2C1c1ccccc1F` (stereo not given) was 94%; that for `CCC(Oc1ccc2ccccc2c1)C(=O)O` (stereo not given) was 89.5%; that for `C=Cn1c(C(=O)O)cc(CC)c1-c1ccccc1` was 96%.
For the compound `CC(=O)N1CCc2cc(S(=O)(=O)NC(C(=O)NCc3ccccc3)C(C)C)ccc21` (stereo not given), the viability was 97%.
For `COc1ccccc1CN1CCCC(C(=O)N(C)Cc2ccccc2)C1` (stereo not given), the viability is 70%.
Same read-out and setting: the value for `CCOC(=O)c1c(N)sn(-c2ccccc2)c1=S` was 87%; that for `Cc1cc(C)c2c(n1)nn1c(N3CCOCC3)cc(C)nc21` was 90%.
Consider `CC(C)c1cc(C(=O)NCc2ccco2)no1`, for which the viability was 101%.
Consider `NC(=O)COC(=O)CNC(=O)c1ccc(Cl)cc1`, for which the viability is 125%.
Regarding `Cc1cccc(-c2c3c(=O)n(C)c(=O)n(C)c3cn2-c2ccc(O)cc2)c1`, the viability was 102%.
Regarding `Cn1c(SC/C=C/c2ccccc2)nnc1-c1cnccn1`, the viability was 80.5%.
For the compound `COc1ccc2nc(N3CCC(C)CC3)c(C#N)cc2c1`, the viability is 108%.
Same read-out and setting: the same measure for `CC1(C)CC(=O)C(C#N)=C(NCCCO)C1`: 99.5%.
On the same count and under the same terms, the same measure for `CCCc1[nH]nc2c1C(c1cccc(OC(=O)c3ccco3)c1)C(C#N)=C(N)O2` (stereo not given): 93.5%; for `CC(=O)N(c1ccc(N(C(C)=O)S(=O)(=O)c2cccs2)cc1)S(=O)(=O)c1cccs1`: 90%; for `O=C(NCCC1=CCCCC1)N[C@@H](Cc1ccccc1)C(=O)O`: 104%.
On the same count and under the same terms, the same measure for `COc1ccccc1C(=O)n1nc(-c2ccccc2)nc1N`: 91%.
`O=C(O)COc1ccc2occ(C(=O)c3ccccc3)c2c1`: the viability is 102%.
Still for that read-out and setting: the same measure for `O=C(NCC1CCCO1)C1CCCN(S(=O)(=O)c2cccc3nsnc23)C1` (stereo not given): 95.5%.
Turning to `CN1CCN(C(c2cccc(C(F)(F)F)c2)c2nnnn2C(C)(C)C)CC1` (stereo not given), the viability was 94.5%.
Turning to `Nc1nnnn1/N=C/c1ccccc1OCc1ccccc1`, the viability is 118%.
Take `Cc1ccc(C(=O)C2COC(=O)C2)cc1` (stereo not given): the viability is 109%.
Still for that read-out and setting: the value for `O=C(CSc1nnc(-c2c[nH]c3ccccc23)o1)N(Cc1ccccc1)c1ccc(F)cc1` was 100%; that for `CC(C)OC(=O)CSc1nnc(-c2ccc(C(C)(C)C)cc2)n1N` was 93%.
The same measure, in the same setting: the same measure for `COc1cc(Br)cc(/C=N/c2ncn[nH]2)c1O`: 134%; for `CSc1ccccc1N=CC1=C(O)CC(C)(C)CC1=O`: 118%; for `CC1(C)CC(CCNC(=O)c2ccco2)CC(C)(C)N1`: 106%.
